LGR2 antag: blocks bursicon-induced cAMP signaling via Drosophila LGR2; HEK293 LGR2, CRE-luciferase, bursicon-stimulated, 4 h; inhibition, % at 9.99 µM; 0.35% of 380,000 active;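 active = drop in luminescence signal, shown as inhibition above about 50% in the replicate tests, limit read from the data, passing the limit was not always enough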;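 also: agonist challenge used bursicon conditioned medium at about half maximal strength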
HSP90 inh: inhibitors of HSP90 luciferase refolding in rabbit reticulocyte lysate; luciferase refolding luminescence, 3 h; inhibition, % at 5.6 µM; 0.91% of 290,000 active;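 active = inhibition above the screen-wide mean plus 3 SD, computed separately per campaign, cut at about 16% in these data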;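 also: 0% = DMSO wells and 100% = 60 µM geldanamycin wells; inhibitors lower the luminescence because luciferase stays unfolded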
Mdm2 MdmX PPI: inhibitors of human Mdm2/MdmX interaction; SaOS-2 split-luciferase Mdm2/MdmX complementation, luminescence; inhibition, % at 8 µM; 3% of 330,000 active;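 active = inhibition of at least 50% at 8 µM in the primary screen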
Target sequence (O15151 whole entry, looked up): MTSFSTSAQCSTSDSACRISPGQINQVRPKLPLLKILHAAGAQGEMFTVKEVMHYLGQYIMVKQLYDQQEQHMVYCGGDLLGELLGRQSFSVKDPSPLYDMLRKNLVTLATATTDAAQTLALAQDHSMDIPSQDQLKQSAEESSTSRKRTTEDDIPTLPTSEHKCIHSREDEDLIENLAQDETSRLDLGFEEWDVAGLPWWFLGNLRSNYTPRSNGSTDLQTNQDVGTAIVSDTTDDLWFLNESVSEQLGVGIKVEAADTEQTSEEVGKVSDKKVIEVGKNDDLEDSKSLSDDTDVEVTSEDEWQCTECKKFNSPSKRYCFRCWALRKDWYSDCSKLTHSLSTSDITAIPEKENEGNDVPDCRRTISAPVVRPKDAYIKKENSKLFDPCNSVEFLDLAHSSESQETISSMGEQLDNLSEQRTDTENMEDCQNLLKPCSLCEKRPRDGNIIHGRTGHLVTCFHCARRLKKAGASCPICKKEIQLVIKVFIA
Target sequence (Q00987 whole entry, looked up): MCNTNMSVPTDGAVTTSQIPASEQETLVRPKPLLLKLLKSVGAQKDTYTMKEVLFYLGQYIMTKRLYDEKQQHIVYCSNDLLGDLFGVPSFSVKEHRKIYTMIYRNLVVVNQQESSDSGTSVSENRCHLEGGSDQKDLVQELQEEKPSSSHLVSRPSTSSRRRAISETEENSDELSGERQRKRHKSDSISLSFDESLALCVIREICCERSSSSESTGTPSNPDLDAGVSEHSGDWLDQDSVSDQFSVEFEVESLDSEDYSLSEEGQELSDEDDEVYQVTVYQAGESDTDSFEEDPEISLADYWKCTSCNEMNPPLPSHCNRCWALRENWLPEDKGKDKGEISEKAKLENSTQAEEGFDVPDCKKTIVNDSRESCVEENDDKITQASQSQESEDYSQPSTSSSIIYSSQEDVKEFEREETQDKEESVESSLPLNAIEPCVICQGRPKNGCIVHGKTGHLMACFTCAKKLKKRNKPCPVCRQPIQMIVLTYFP
Peg3 prom inh: reduces Peg3 promoter-driven luciferase expression in HeLa; inhibition, % at 20 µM; HeLa PEG-Prom luciferase reporter, luminescence, overnight; 1.7% of 360,000 active; AID 588405;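 active = inhibition of at least 50% at 20 µM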
KKLEB tox: reduces viability of KKLEB cystic fibrosis airway cells. KKLEB CF airway cells viability, ATPlite luminescence, overnight; hits give low values; cells stimulated with P. aeruginosa culture filtrate. activity change (cytotoxicity), % at 5 µM. 0.36% of 360,000 active. AID 602141;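 active = corrected activity change at or below -50% at 5 µM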
CF NFkB block: blocks PAF-induced NF-kB reporter in cystic fibrosis cells; KKLEB NF-kB-GFP reporter, GFP fluorescence overnight; inhibition, % at 5 µM; 0.86% of 360,000 active; AID 588850;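 active = at least 50% inhibition at 5 µM, scaled per plate between neutral and stimulator controls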;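 also: PAF is a Pseudomonas aeruginosa culture filtrate used as stimulus; plate controls were PAF-stimulated DMSO wells for no effect and unstimulated DMSO wells for full effect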
Mdm2-MdmX conf: confirmation of human Mdm2/MdmX interaction inhibitors; AID 489028; Mdm2-MdmX binding, luminescent assay; shares compounds with Mdm2 MdmX PPI; 55% of 10,000 active; inhibition, % at 8 µM; in the data active = inhibition above about 40%
FLuc counter: inhibits full-length luciferase, flagging false Mdm2/MdmX hits. AID 504607. 77% of 6,200 active. shares compounds with Mdm2 MdmX PPI. inhibition, % at 8 µM. SaOS-2 full-length luciferase counterscreen, luminescence;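 active = mean inhibition at 8 µM reaching about 37%, which flags the compound as non-specific, limit read from the data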;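 also: p53-null SaOS-2 cells with luciferase driven by a doxycycline-inducible promoter; compound on cells about two nights before reading with doxycycline added after day one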
Numbers without * were called inactive; ! = a repeat was not active. An excerpt weighted towards active compounds, which were near 3.6% of everything screened.

How did COc1cc(/C=C2/CCC/C(=C\c3cc(O)c(OC)c(Cl)c3)C2=O)cc(Cl)c1O do in these assays?
HSP90 inh: -1; Mdm2 MdmX PPI: 95*; Peg3 prom inh: 3; KKLEB tox: 2; CF NFkB block: -54; Mdm2-MdmX conf: 80*; FLuc counter: 52*

Results for COc1ccccc1C/C(N)=N/OC(=O)c1cccc([N+](=O)[O-])c1C ?
LGR2 antag: -9; HSP90 inh: -5; Mdm2 MdmX PPI: 57*; Peg3 prom inh: -32; KKLEB tox: 7; CF NFkB block: 0; Mdm2-MdmX conf: 36; FLuc counter: 102*

Results for Cc1ccccc1CS(=O)(=O)c1nnc([C@H](CC(C)C)NC(=O)OC(C)(C)C)o1 ?
LGR2 antag: 9; HSP90 inh: 3; Mdm2 MdmX PPI: 75*; Peg3 prom inh: 96*; KKLEB tox: -2; CF NFkB block: 49; Mdm2-MdmX conf: 79*; FLuc counter: 1

How did COCCNC(=O)C[C@H]1CC[C@H]2[C@@H](COC[C@H](O)CN2S(=O)(=O)c2ccccc2C)O1 do in these assays?
LGR2 antag: 2

Results for COc1ccc(-c2nc(-c3ccccc3)c(-c3cc([N+](=O)[O-])ccc3C)[nH]2)cc1OC ?
HSP90 inh: 7; Mdm2 MdmX PPI: 19; Peg3 prom inh: 22; KKLEB tox: -5; CF NFkB block: -22

Results for CN1CCN(Cc2c(O)ccc3cc(Br)ccc23)CC1 ?
LGR2 antag: 14; HSP90 inh: -3; Mdm2 MdmX PPI: 51*; Mdm2-MdmX conf: 8

How did COCC#Cc1cnc2c(c1)C(=O)N([C@@H](C)CO)C[C@@H](C)[C@H](CN(C)C(=O)c1ccc(F)cc1)O2 do in these assays?
LGR2 antag: 15

Results for Cc1ccc(-c2csc(NC(=S)NC(=O)/C=C/c3ccco3)n2)cc1 ?
HSP90 inh: 1; Mdm2 MdmX PPI: 59*; Peg3 prom inh: 4; KKLEB tox: -31; CF NFkB block: 22; Mdm2-MdmX conf: 51*; FLuc counter: 59*

How did C/C=C/c1ccc2c(c1)O[C@@H](CN(C)C(=O)C1CCOCC1)[C@H](C)CN([C@@H](C)CO)S2(=O)=O do in these assays?
LGR2 antag: -4

Results for CCCC#Cc1ccc2c(c1)O[C@@H](CN(C)C(=O)c1cnccn1)[C@@H](C)CN([C@@H](C)CO)S2(=O)=O ?
LGR2 antag: -28

What do the screens show for `O=C1CC[C@H](O)CCN1[C@H](CSc1ccccc1)Cc1ccccc1`?
LGR2 antag: 2; HSP90 inh: 0; Mdm2 MdmX PPI: -9; Peg3 prom inh: -4; KKLEB tox: 0; CF NFkB block: 14

What do the screens show for `OCCNc1nc(-c2ccccc2)c2cc(Br)ccc2n1`?
LGR2 antag: -17; HSP90 inh: -1; Mdm2 MdmX PPI: 22; Peg3 prom inh: 20; KKLEB tox: -5; CF NFkB block: 22

Results for COc1cccc2sc(N(CCCN(C)C)C(=O)c3ccc(S(=O)(=O)N4CCCc5ccccc54)cc3)nc12 ?
LGR2 antag: 26; HSP90 inh: 0; Mdm2 MdmX PPI: 80*; Peg3 prom inh: 54*; KKLEB tox: -16; CF NFkB block: 5; Mdm2-MdmX conf: 28

What do the screens show for `COc1ccc(-c2cc3c(=O)n(CC(=O)Nc4ccc(Cl)cc4)nc(C)n3n2)cc1`?
LGR2 antag: -3; HSP90 inh: 1; Mdm2 MdmX PPI: 67*; Peg3 prom inh: 7; KKLEB tox: 5; CF NFkB block: -5; Mdm2-MdmX conf: 43*; FLuc counter: 67*

What do the screens show for `COc1ccc(NC(=O)N(C)C[C@@H]2OCCCC[C@@H](C)Oc3ccc(NC(=O)Nc4cccc5ccccc45)cc3C(=O)N([C@H](C)CO)C[C@@H]2C)cc1`?
LGR2 antag: 0

What do the screens show for `CCN(CC)CC(O)Cn1c2ccccc2c2ccccc21` (stereo unspecified)?
LGR2 antag: -26; HSP90 inh: 6; Mdm2 MdmX PPI: -31; Peg3 prom inh: -23; KKLEB tox: 3; CF NFkB block: 6

Results for C[C@H](CO)N1C[C@H](C)[C@@H](CN(C)C)Oc2ccc(NC(=O)CCN3CCOCC3)cc2C1=O ?
LGR2 antag: -12

How did C[C@@H]1CN([C@H](C)CO)C(=O)CCCn2cc(nn2)CO[C@@H]1CN(C)C(=O)Nc1ccc(N2CCCCC2)cc1 do in these assays?
LGR2 antag: 8

Results for N#CC1=C(N)Oc2c(ccc3cccnc23)C1c1ccccc1 (stereo unspecified) ?
LGR2 antag: 9; HSP90 inh: -2; Mdm2 MdmX PPI: 75*; Peg3 prom inh: 22; KKLEB tox: -6; CF NFkB block: 11; Mdm2-MdmX conf: 58*; FLuc counter: 54*

How did c1ccc(COc2ccccc2CNC23CC4CC(CC(C4)C2)C3)cc1 do in these assays?
LGR2 antag: 29; HSP90 inh: 0; Mdm2 MdmX PPI: 96*; Peg3 prom inh: 75*; KKLEB tox: -12; CF NFkB block: 19; Mdm2-MdmX conf: 70*; FLuc counter: 59*

What do the screens show for `FC(F)(F)c1cc(CO[C@@H]2CCCN[C@@H]2c2ccccc2)cc(C(F)(F)F)c1`?
LGR2 antag: 46; Mdm2 MdmX PPI: 59*; Peg3 prom inh: 72*; KKLEB tox: 4; CF NFkB block: 12; Mdm2-MdmX conf: 30

How did CSc1nc2sc(-c3ccccc3)cc2c(=O)n1N do in these assays?
HSP90 inh: 1; Mdm2 MdmX PPI: 68*; Peg3 prom inh: -77; KKLEB tox: -12; CF NFkB block: -15; Mdm2-MdmX conf: 40*; FLuc counter: 164*

How did Cn1cc(C(=O)c2ccc(Cl)cc2Cl)cc1C(=O)N/N=C(\N)COc1ccc(Cl)cc1 do in these assays?
LGR2 antag: 0; HSP90 inh: -3; Mdm2 MdmX PPI: 64*; Peg3 prom inh: 53*; KKLEB tox: 1; CF NFkB block: 5; Mdm2-MdmX conf: 40*; FLuc counter: 43*

How did CNC[C@@H]1Oc2ccc(NC(=O)CCC(F)(F)F)cc2CC(=O)N([C@@H](C)CO)C[C@H]1C do in these assays?
LGR2 antag: -10

Results for CC(C)n1cnc2c(N(C)c3ccccc3)nc(N(CCN(C)C)Cc3ccccc3)nc21 ?
LGR2 antag: 13; Mdm2 MdmX PPI: 58*; Peg3 prom inh: 39; KKLEB tox: -13; CF NFkB block: 10; Mdm2-MdmX conf: 25
